The values that follow come from publication PMC7862700, “An all-to-all approach to the identification of sequence-specific readers for epigenetic DNA modifications on cytosine”.

Assay in all cases: DAPPL (digital affinity profiling via proximity ligation, sequencing); 10 mM Tris-HCl pH 7.5, 50 mM NaCl, 1 mM DTT, 4% glycerol, room temperature, 30 min; GST-TFs on glutathione beads, 16-mer random dsDNA library, 0.1% formaldehyde crosslink after washing; high values mean tight binding
One assay addresses T1, FEV (Homo sapiens, UniProt Q99581 1-238).
T1 sequence: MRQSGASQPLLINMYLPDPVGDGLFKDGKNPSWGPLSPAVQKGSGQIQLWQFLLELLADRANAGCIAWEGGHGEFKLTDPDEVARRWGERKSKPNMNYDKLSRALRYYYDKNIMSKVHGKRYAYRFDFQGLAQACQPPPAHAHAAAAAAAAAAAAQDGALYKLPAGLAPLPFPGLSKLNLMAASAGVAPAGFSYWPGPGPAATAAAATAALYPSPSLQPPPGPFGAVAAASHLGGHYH
The note with it: protein: recombinant; tags: N-terminal GST; dsDNA, one strand shown. The procedure, abridged: (§1)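 Beads coated with glutathione captured GST-fused human transcription factors that had been expressed in yeast, and the factors were then given DNA barcodes and pooled with a tag-only sample. The pools were incubated with 200 nmole of a random double-stranded 16-mer DNA library in Tris/NaCl/DTT/glycerol buffer for 30 min at room temperature, washed, crosslinked with 0.1% formaldehyde and proximity-ligated with BsaI/T4 ligase at 37 °C for 1 h. PCR amplification and Illumina NextSeq500 sequencing came last. Binding signal is each hexamer's read frequency for a factor divided by its frequency for the tag-only sample.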

For the next assay, the target named is ETV5 (Homo sapiens, UniProt P41161 1-510). Conditions: protein: recombinant; tags: N-terminal GST; dsDNA, one strand shown. In a few lines: as §1
In the next assay the target is HSF1 (Homo sapiens, UniProt Q00613 1-529). The note with it: protein: recombinant; tags: N-terminal GST; chain copies: 3; dsDNA, one strand shown. The procedure, abridged:
as §1

In the next assay the target is T2, SPIC (Homo sapiens, UniProt Q8N5J4 1-248).
T2 sequence: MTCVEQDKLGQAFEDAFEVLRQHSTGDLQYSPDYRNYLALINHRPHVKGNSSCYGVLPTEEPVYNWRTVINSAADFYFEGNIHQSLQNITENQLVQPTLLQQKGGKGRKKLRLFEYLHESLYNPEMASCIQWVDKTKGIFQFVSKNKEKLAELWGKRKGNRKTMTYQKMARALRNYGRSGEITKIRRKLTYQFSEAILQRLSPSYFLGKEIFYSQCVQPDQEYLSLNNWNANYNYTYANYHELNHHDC
Conditions: protein: recombinant; tags: N-terminal GST; dsDNA, one strand shown. In a few lines: as §1

A further assay has as its target ELF4 (Homo sapiens, UniProt Q99607 1-663). Conditions: protein: recombinant; tags: N-terminal GST; dsDNA, one strand shown. The procedure, abridged:
as §1

The next assay has as its target T3, ELK4 (Homo sapiens, UniProt P28324-2 1-405).
T3 sequence: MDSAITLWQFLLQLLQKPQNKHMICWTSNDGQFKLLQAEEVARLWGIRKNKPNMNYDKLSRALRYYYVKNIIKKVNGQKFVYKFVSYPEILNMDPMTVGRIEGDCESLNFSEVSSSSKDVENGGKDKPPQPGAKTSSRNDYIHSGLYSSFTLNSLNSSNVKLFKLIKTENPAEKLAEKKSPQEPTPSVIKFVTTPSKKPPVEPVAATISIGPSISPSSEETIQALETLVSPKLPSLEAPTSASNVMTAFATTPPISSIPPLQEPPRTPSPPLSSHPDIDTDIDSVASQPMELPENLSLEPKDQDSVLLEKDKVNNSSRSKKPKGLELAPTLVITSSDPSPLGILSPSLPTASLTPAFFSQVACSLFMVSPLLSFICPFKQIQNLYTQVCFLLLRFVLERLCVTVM
Conditions: protein: recombinant; tags: N-terminal GST; dsDNA, one strand shown. The procedure, abridged:
as §1

In a further assay the target is T4, ETV2 (Homo sapiens, UniProt O00321 1-342).
T4 sequence: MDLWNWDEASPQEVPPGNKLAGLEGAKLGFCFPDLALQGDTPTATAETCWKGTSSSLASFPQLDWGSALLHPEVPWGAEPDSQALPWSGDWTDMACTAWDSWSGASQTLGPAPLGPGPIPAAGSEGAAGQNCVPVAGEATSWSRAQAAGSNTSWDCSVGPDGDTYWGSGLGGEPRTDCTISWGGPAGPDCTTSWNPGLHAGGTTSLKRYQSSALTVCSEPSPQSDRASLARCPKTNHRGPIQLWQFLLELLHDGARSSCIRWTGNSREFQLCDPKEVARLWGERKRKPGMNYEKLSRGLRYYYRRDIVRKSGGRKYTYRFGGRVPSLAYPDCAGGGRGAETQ
The note with it: protein: recombinant; tags: N-terminal GST; dsDNA, one strand shown. In a few lines:
as §1

For a further assay, the target named is T5, ELF3 (Homo sapiens, UniProt P78545 1-371).
T5 sequence: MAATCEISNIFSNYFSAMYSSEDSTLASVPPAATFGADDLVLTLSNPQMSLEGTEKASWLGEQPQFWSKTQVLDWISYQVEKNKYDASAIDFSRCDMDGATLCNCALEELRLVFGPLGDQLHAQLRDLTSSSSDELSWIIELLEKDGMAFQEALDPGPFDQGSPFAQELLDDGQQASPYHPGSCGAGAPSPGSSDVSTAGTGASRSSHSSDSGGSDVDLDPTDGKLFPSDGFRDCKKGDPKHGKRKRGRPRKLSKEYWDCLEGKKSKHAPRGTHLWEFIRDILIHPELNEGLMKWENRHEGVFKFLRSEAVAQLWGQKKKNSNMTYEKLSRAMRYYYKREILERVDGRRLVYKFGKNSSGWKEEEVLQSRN
The note with it: protein: recombinant; tags: N-terminal GST; dsDNA, one strand shown. In a few lines: as §1

In another assay the target is CRX (Homo sapiens, UniProt O43186 1-299). The note with it: protein: recombinant; tags: N-terminal GST; dsDNA, one strand shown. In a few lines: as §1
The next assay has as its target ETV1 (Homo sapiens, UniProt P50549 1-477). The note with it: protein: recombinant; tags: N-terminal GST; dsDNA, one strand shown. The procedure, abridged:
as §1

For the next assay, the target named is T6, ERF (Homo sapiens, UniProt P50548 1-548).
T6 sequence: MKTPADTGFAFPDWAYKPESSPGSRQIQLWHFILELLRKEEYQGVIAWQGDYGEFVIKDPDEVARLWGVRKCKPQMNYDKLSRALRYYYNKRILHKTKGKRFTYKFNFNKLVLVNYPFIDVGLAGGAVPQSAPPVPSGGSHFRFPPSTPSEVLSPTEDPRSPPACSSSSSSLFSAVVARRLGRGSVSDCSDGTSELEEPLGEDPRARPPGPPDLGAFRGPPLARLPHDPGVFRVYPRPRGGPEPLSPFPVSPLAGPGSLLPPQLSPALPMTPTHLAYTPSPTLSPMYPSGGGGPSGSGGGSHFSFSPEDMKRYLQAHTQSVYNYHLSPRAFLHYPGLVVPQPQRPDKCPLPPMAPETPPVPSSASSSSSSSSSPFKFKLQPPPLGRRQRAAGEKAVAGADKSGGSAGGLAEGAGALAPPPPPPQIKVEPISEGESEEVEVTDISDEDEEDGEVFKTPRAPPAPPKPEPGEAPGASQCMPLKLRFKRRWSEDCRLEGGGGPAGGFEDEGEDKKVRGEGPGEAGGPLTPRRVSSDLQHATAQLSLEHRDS
The note with it: protein: recombinant; tags: N-terminal GST; dsDNA, one strand shown. The procedure, abridged:
as §1

In a further assay the target is T7, ETV3L (Homo sapiens, UniProt Q6ZN32 1-361).
T7 sequence: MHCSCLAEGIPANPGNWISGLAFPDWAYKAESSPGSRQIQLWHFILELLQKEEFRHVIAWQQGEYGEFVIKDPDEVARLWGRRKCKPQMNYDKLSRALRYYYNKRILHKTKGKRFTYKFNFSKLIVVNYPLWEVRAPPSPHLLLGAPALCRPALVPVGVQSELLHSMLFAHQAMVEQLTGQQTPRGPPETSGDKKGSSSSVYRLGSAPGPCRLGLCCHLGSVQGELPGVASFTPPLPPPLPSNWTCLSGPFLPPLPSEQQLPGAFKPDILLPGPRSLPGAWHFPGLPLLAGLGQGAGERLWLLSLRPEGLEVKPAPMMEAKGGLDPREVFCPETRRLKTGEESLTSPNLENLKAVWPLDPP
Conditions: protein: recombinant; tags: N-terminal GST; dsDNA, one strand shown. In a few lines: as §1

The target of the next assay is T8, ETS2 (Homo sapiens, UniProt P15036 1-469).
T8 sequence: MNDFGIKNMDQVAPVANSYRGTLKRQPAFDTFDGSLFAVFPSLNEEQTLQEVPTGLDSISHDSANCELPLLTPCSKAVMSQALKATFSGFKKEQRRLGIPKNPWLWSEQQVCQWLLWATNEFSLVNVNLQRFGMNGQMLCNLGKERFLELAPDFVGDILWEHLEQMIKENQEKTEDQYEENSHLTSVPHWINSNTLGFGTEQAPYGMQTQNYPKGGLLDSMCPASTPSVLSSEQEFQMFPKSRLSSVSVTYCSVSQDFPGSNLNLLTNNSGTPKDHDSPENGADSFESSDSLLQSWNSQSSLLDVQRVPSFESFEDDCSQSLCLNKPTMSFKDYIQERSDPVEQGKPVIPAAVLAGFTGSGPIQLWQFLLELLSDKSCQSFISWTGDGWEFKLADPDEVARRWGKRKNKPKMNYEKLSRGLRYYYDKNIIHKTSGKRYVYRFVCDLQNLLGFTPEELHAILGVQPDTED
The note with it: protein: recombinant; tags: N-terminal GST; dsDNA, one strand shown. In a few lines: as §1

For a further assay, the target named is T9, SPDEF (Homo sapiens, UniProt O95238 1-335).
T9 sequence: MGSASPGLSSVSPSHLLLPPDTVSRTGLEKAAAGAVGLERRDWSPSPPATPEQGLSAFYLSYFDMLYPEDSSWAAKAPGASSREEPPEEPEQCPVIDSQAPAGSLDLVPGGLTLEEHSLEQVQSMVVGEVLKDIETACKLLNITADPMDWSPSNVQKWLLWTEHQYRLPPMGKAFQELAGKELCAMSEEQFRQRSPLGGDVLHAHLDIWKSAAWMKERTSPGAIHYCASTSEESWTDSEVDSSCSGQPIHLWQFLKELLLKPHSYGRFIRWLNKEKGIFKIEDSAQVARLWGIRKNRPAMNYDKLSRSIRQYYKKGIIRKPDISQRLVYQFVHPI
Conditions: protein: recombinant; tags: N-terminal GST; dsDNA, one strand shown. In a few lines: as §1

The next assay addresses T10, ETV7 (Homo sapiens, UniProt Q9Y603 1-341).
T10 sequence: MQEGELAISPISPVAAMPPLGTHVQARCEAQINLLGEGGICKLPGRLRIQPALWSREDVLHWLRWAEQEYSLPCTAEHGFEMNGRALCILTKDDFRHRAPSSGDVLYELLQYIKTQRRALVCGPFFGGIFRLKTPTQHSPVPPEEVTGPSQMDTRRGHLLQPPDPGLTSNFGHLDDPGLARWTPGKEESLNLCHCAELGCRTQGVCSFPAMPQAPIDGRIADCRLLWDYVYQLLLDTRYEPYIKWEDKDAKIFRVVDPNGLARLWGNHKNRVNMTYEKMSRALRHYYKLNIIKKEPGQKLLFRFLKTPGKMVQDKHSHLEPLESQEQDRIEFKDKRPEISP
Conditions: protein: recombinant; tags: N-terminal GST; dsDNA, one strand shown. In a few lines:
as §1

The next assay addresses T11, ELF5 (Homo sapiens, UniProt Q9UKW6-2 1-255).
T11 sequence: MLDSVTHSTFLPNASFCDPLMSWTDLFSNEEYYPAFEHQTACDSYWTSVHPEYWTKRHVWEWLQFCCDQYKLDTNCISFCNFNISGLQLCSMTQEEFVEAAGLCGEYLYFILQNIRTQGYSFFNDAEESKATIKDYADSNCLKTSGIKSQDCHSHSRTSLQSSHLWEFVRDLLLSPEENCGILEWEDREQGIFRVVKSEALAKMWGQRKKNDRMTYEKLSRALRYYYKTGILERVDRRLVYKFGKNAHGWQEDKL
Conditions: protein: recombinant; tags: N-terminal GST; dsDNA, one strand shown. In a few lines:
as §1

The target in the next assay is T12, ETV3 (Homo sapiens, UniProt P41162-2 1-143).
T12 sequence: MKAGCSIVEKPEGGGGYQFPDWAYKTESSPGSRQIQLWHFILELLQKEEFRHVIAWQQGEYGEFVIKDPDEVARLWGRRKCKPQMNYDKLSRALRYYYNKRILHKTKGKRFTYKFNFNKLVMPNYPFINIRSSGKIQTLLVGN
The note with it: protein: recombinant; tags: N-terminal GST; dsDNA, one strand shown. The procedure, abridged: as §1

The target of a further assay is ETV6 (Homo sapiens, UniProt P41212 1-452). The note with it: protein: recombinant; tags: N-terminal GST; dsDNA, one strand shown. The procedure, abridged: as §1
Sequence of ETV6 (P41212 whole entry): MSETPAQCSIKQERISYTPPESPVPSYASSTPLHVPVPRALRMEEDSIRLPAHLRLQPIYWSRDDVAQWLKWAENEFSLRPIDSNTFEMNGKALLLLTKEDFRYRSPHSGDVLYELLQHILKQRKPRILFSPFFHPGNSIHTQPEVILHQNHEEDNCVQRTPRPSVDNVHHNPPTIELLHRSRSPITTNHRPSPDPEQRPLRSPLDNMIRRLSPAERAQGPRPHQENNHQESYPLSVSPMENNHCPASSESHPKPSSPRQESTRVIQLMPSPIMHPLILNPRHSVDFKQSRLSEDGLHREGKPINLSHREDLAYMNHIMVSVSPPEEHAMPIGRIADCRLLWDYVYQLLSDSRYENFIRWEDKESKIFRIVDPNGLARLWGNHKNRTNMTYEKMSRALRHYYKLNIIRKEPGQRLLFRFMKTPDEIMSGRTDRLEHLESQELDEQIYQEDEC

Sequence of ETV5 (P41161 whole entry): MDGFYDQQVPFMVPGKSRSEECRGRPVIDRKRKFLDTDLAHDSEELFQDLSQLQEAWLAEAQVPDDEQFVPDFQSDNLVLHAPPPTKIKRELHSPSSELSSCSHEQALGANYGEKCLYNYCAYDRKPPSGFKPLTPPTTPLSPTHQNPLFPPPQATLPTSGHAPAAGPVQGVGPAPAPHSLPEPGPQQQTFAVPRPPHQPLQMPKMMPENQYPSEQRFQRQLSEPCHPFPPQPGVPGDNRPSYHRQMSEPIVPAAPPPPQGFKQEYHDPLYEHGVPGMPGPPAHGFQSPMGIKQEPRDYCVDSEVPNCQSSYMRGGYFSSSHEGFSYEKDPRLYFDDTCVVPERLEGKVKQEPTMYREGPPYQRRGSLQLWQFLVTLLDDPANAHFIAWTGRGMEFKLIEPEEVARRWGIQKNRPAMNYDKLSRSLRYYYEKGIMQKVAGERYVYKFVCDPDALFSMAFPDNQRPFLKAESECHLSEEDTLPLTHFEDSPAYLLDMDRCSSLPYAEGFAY
Sequence of ETV1 (P50549 whole entry): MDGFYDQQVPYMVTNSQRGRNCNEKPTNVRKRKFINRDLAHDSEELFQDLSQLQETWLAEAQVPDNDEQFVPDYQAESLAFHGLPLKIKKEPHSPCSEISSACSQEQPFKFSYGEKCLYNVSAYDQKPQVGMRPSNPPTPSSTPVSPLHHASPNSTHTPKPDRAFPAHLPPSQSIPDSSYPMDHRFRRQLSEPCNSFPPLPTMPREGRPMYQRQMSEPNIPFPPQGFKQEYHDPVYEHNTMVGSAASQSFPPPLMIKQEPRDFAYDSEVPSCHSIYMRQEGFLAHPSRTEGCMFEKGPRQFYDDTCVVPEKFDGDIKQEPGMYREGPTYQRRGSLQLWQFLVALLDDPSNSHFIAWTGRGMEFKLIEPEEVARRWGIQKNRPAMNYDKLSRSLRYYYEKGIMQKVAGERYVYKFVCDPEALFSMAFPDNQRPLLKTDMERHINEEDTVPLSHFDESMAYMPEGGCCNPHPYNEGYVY
Sequence of ELF4 (Q99607 whole entry): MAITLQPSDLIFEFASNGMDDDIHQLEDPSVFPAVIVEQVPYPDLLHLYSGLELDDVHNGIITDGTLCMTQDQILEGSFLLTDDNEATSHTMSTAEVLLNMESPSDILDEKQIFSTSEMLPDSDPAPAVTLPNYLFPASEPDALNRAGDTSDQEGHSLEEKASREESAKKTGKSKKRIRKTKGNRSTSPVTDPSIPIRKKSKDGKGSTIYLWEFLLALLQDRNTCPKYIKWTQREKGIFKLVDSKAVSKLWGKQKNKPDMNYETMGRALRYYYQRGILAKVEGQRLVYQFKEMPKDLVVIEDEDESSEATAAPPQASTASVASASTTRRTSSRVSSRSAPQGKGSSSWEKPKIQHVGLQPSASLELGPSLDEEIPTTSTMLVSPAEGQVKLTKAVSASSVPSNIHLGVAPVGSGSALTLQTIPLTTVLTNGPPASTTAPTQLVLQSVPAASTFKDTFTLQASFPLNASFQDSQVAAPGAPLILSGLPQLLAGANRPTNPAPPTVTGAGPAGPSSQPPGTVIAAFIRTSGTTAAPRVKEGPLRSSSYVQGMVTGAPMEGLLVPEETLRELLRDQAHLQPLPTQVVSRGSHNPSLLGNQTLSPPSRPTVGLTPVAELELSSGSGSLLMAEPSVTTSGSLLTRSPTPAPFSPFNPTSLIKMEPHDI
Sequence of CRX (O43186 whole entry): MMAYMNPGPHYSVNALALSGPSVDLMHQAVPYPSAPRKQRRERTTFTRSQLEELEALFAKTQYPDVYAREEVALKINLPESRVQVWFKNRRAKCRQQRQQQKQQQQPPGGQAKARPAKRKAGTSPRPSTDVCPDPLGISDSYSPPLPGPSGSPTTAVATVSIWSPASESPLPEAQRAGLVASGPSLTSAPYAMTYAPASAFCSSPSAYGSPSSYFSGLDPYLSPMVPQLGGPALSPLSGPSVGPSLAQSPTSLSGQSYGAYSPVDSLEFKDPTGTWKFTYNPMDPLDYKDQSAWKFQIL
Sequence of HSF1 (Q00613 whole entry): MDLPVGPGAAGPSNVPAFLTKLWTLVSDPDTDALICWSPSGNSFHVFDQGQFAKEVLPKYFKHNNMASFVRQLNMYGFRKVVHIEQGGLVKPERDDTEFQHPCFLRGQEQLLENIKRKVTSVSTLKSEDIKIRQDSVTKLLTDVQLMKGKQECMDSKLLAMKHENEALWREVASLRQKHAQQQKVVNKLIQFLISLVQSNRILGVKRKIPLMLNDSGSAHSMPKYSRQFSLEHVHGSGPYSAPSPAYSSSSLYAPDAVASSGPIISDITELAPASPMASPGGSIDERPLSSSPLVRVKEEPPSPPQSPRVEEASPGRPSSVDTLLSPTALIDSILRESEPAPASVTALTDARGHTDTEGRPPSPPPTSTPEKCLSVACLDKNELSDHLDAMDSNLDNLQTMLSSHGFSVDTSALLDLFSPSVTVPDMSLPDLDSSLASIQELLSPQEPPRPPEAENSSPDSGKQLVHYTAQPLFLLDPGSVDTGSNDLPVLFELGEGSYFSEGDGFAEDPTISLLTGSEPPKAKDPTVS

Consider TGCTCG, for which the binding signal with FEV was 1.23 fold enrichment (6-mer frequency, TF over GST control); with ETV5 it was 1.31 fold enrichment (6-mer frequency, TF over GST control); with HSF1 it was 1.56 fold enrichment (6-mer frequency, TF over GST control); in the assay with SPIC it was 1.33 fold enrichment (6-mer frequency, TF over GST control); with ELF4, 1.24 fold enrichment (6-mer frequency, TF over GST control); in the assay with ELK4, 1.26 fold enrichment (6-mer frequency, TF over GST control). In addition, the binding signal with ETV2 was 1.21 fold enrichment (6-mer frequency, TF over GST control); with ELF3 it was 1.28 fold enrichment (6-mer frequency, TF over GST control); in the assay with CRX it was 1.17 fold enrichment (6-mer frequency, TF over GST control); in the assay with ETV1, 1.28 fold enrichment (6-mer frequency, TF over GST control); with ERF, 1.38 fold enrichment (6-mer frequency, TF over GST control); with ETV3L it was 1.46 fold enrichment (6-mer frequency, TF over GST control). Besides, the binding signal is 1.29 fold enrichment (6-mer frequency, TF over GST control) in the assay with ETS2; 1.07 fold enrichment (6-mer frequency, TF over GST control) in the assay with SPDEF; 1.18 fold enrichment (6-mer frequency, TF over GST control) in the assay with ETV7; 1.18 fold enrichment (6-mer frequency, TF over GST control) with ELF5; 1.3 fold enrichment (6-mer frequency, TF over GST control) with ETV3; 1.31 fold enrichment (6-mer frequency, TF over GST control) with ETV6.
